DAX1 inh-1 = inhibitors of DAX1 repression of SF-1 activated StAR promoter; HEK293T StAR-luciferase reporter, SF-1/DAX-1 repression relief; inhibition, % at 6.8 µM; hit rate 1.1% among 370,000; AID 652010;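 active = inhibition above the mean over all tested compounds plus 3 SD, cut at about 3.6% in these data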;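 note: 0% = DAX-1 cells with DMSO and 100% = cells lacking DAX-1 with DMSO; higher inhibition means more luminescence from relief of DAX-1 repression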
ssDAF-12 act = activates DAF-12 receptor from parasite S. stercoralis. HEK293 ssDAF-12/GRIP1 lit1-tk-luc reporter, luminescence; % of 3 µM dafachronic acid response. activation, % at 6.8 µM. hit rate 1% among 370,000. AID 652126;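 active = activation above the mean over all tested compounds plus 3 SD, cut at about 0.9% in these data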;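 note: 0% = DMSO-only wells and 100% = 3 µM delta7-dafachronic acid wells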
hgDAF12 agonist = agonists of H. glycines DAF-12 nuclear receptor | HEK293 GAL4-hgDAF12 UAS-luciferase reporter, agonist luminescence; normalized to butyrate control | activation, % at 6.8 µM | hit rate 1.8% among 370,000 | AID 687014;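 active = activation above a cutoff set at the mean of all screened compounds plus 3 SD, cut at about 10% in these data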;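 note: 0% = DMSO wells and 100% = sodium butyrate wells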
hcDAF12 agonist = activates DAF-12 receptor from parasite H. contortus; HEK293 hcDAF-12 lit1-tk-luc reporter, luminescence; 0% DMSO, 100% Δ7-dafachronic acid; activation, % at 6.8 µM; hit rate 1.4% among 370,000;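 active = activation above the mean of all tested compounds plus 3 SD, cut at about 5.5% in these data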;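 note: 100% = response to 3 µM Δ7-dafachronic acid high control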
DAX1 inh-2 = inhibits human nuclear receptor DAX1 | AID 504766 | P51843 | inhibition, % at 6.75 µM | hit rate 0.99% among 340,000 | HEK293 Gal4-DAX1 luciferase reporter, luminescence;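 active = inhibition above the mean over all tested compounds plus 3 SD, cut at about 4.2% in these data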;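 note: 0% = DAX1-transfected cells with DMSO and 100% = empty-vector control cells with DMSO; inhibition shows as a rise in luminescence from relieved DAX1 repression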
LXR ag = activates human LXR-beta, counter-screen for hcDAF-12 agonists | shares compounds with hcDAF12 agonist | HEK293 Gal4-LXR tk-luc reporter, luminescence, 24 h; normalized: DMSO 0%, positive control 100% | activation, % at 6.8 µM | 3,400 tested, under 10 active;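 active = mean percent activation of the reporter above a cutoff set as the average over tested compounds plus their standard deviation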
Target sequence (P55055 whole entry, looked up, the tested form may be a part): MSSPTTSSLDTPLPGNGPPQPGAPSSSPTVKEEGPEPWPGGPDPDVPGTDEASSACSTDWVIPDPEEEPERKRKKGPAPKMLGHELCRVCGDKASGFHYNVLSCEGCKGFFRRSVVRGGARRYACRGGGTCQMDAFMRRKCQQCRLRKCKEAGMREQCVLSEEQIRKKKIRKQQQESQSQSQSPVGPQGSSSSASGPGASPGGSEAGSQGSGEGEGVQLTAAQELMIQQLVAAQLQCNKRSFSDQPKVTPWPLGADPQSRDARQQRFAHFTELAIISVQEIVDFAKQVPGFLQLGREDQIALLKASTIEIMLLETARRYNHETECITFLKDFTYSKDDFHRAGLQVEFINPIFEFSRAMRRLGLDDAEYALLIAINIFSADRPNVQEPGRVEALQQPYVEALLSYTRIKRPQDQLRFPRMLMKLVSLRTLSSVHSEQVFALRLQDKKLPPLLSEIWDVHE
hcDAF12 ag = confirmation of H. contortus DAF-12 agonists. shares compounds with hcDAF12 agonist. hit rate 61% among 3,400. activation, % at 6.8 µM. HEK293 hcDAF-12 lit1-tk-luc reporter, luminescence; % of Δ7-dafachronic acid response;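 active = mean activation across triplicate tests above the threshold derived from the earlier primary screen, cut at about 5.5% in these data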;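 note: 0% = DMSO only wells and 100% = 3 µM Δ7-dafachronic acid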
Starred values were filed as active, the others as inactive; . = no result given. Only some compounds are listed: those with a hit (about 4.1% of all), similar ones and a draw of the others.

SMILES	DAX1 inh-1	ssDAF-12 act	hgDAF12 agonist	hcDAF12 agonist	DAX1 inh-2	LXR ag	hcDAF12 ag
CN1CCN(CCCNC(=O)c2ccc3c(Cl)c4c(nc3c2)CCCC4)CC1	1	-1	4	-2	1	.	.
CC(C(=O)NC(C)(C)C)n1c(C(c2ccccc2)c2ccccc2)nc2ccccc21 (stereo unspecified)	0	-1	-1	-1	.	.	.
CCCCn1nnnc1NCc1ccc(OC)c(OC)c1	-1	-2	0	8.5*	-2	0	1
CN1CCN(c2ccc(C(=O)c3ccc(F)cc3)cc2)CC1	2	-1	12*	8.9*	2	1	5
O=C1OC(c2cccs2)Sc2ccccc21 (stereo unspecified)	0	-1	1	1	.	.	.
O=C(COC(=O)c1cccc(S(=O)(=O)N2CCc3ccccc32)c1)Nc1ncc(Cl)cc1Cl	0	-1	0	6.8*	-1	0	3
Cc1ccc(-c2cc(C(=O)NN=Cc3cc(Br)ccc3O)[nH]n2)cc1C	-4	-1	1	0	.	.	.
CCOc1ccc(N(Cc2nnc3n2CCCCC3)C(=O)Nc2cccc(C)c2)cc1	1	-1	-2	1	6.6*	.	.
CC(CNC(=O)[C@@H](Cc1ccccc1)NC(=O)[C@H]1O[C@@H](n2ccc(=O)[nH]c2=O)[C@H](O)[C@@H]1O)c1ccccc1 (stereo partly specified)	0	-1	1	-1	.	.	.
COc1cccc(/C=C2/SC(=S)N(CC(=O)NNC(=O)c3ccccc3OC)C2=O)c1	0	0	2	8.5*	0	0	5
O=C(CN1CCc2ccccc2C1)c1cccs1	1	1	1	6.9*	0	0	4
Clc1ccc(-c2ccc(SCc3ccccn3)nn2)cc1	1	1	7	2	1	.	.
c1ccc(-c2c[nH]c3ccc(OCc4ccc5ccccc5n4)c(-c4ccccc4)c23)cc1	0	0	6	7.4*	.	0	3
CCN1CCN(C(=O)c2cc3c(-c4ccc(Cl)cc4)nn(C)c3s2)CC1	1	1.2*	4	7.6*	4.5*	0	6.6*
CCC(=O)c1ccc(OCC(=O)OCC(=O)NCC2CCCCC2)cc1	2	-1	0	0	2	.	.
C#CCNC(=O)c1cc2cccnc2nc1N	1	-1	-3	0	.	.	.
Nc1c2c(nc3sc4c(c13)CCCC4)-c1ccccc1CC2	3	1.1*	10	7.6*	3	2	11*
N#Cc1ccsc1NC(=O)CSc1nnnn1-c1ccc(O)cc1	0	0	5	7.4*	1	0	5
O=C(NCCc1ccc(F)cc1)Nc1ccc2c(c1)OCO2	2	0	9	2	3	.	.
CCCN1C(=O)C(O)(c2c(C)[nH]c3ccccc23)c2ccccc21 (stereo unspecified)	0	0	1	4	2	.	.
Oc1c(C=Nc2ccccc2Cl)[nH]c2ccccc12	2	1.1*	14*	15*	2	1	8.9*
O=C1C2C3C=CC(C3)C2C(=O)N1c1ccc(-c2nc(-c3ccccc3)nc3ccccc23)cc1 (stereo unspecified)	0	-1	2	0	.	.	.
O=C(Nc1nccs1)c1ccc(-c2ccccc2Cl)o1	2	2.4*	12*	6.7*	3	1	6.2*
O=C(N/N=C/c1ccc([N+](=O)[O-])o1)C(O)c1ccccc1 (stereo unspecified)	-1	-2	-5	-3	-4	.	.
CCOC(=O)c1cc2ccc3ccccc3c2s1	2	1.3*	11*	7.2*	3	1	11*
SMILES	DAX1 inh-1	ssDAF-12 act	hgDAF12 agonist	hcDAF12 agonist	DAX1 inh-2	LXR ag	hcDAF12 ag
O=C(CCc1nnc(CCCCc2ccccc2)o1)NC1CCCC1	-1	-2	0	-3	0	.	.
COc1ccc2[nH]cc(C(=O)CNc3nc(C)cs3)c2c1	2	0	8	7.3*	0	0	7.6*
O=C(COC(=O)/C=C/c1cccc(Cl)c1)Nc1ccc(N2CCOCC2)cc1	-1	-1	0	0	1	.	.
CC(C)CCNC(=O)CCC(=O)NNc1nc2ccccc2c2nc(-c3ccccc3)nn12	0	0	2	6.8*	-1	0	2
C=CCS/C(N)=N\N=C\c1c(O)ccc2ccccc12	3	1.9*	17*	14*	4	1	11*
COC(=O)[C@]12C[C@H](CC(=O)NCC3CCCCC3)C(=O)N(Cc3ccccc3)C1=C[C@H](C(C)C)O[C@@H]2C1CC1	0	-1	0	-1	.	.	.
Cc1ccc(NCC(=O)Nc2cccc(S(=O)(=O)N(C)C)c2)cc1S(=O)(=O)N1CCCCCC1	-7	-2	-8	-4	-3	.	.
Cc1ccc(C)c(NC(=S)NCCc2c[nH]c3ccccc23)c1	0	-2	-1	0	0	.	.
CC(C)(C)N1Cc2nnn(Cc3ccccc3)c2-c2cc(N3CCCCC3)ccc2S1(=O)=O	-2	0	1	-3	.	.	.
CN1CCS/C1=C/C=C1\SC(=S)N(CC(=O)O)C1=O	0	0	2	2	0	.	.
CCCN1CCCCC(NC(=O)c2ccccc2OC)C1=O (stereo unspecified)	-1	-1	1	0	.	.	.
COc1cc(N/N=C/c2ccccc2O)ncn1	-1	0	7	2	3	.	.
C=CC(=O)NC1CCCCN(CCC)C1=O (stereo unspecified)	1	-1	0	1	.	.	.
N#C/C(=C/c1ccc([N+](=O)[O-])cc1)C(=O)Nc1ccccc1O	0	0	6	11*	3	0	5
CCc1ccc(OCc2nc(-c3ccccn3)no2)c(Br)c1	7.1*	1.0*	8	7.7*	-1	1	6.4*
Cc1cc(C)n2nc(C(=O)NCc3ccccc3)cc2n1	0	-2	2	-1	1	.	.
CC(CSC(=O)c1ccccc1)C(=O)N1c2ccccc2CC1C(=O)O (stereo unspecified)	0	1	5	7.5*	.	0	5
COc1ccc(OC)c2nc3c(C(=O)NCCN(C)C)cccc3nc12	1	0	2	11*	1	0	9.2*
C/C(Cn1cnc([N+](=O)[O-])n1)=N\NC(=O)c1ccccc1O	1	-1	8	1	1	.	.
c1ccc(COc2ccc(OCCN3CCCC3)cc2)cc1	1	-2	6	1	-2	.	.
CC(=O)CC[C@H]1CC[C@]2(CCCN(S(C)(=O)=O)C2)O1	0	-1	4	0	.	.	.

Screening results (PubChem BioAssay)
